In PubChem BioAssay (EPA / NIEHS):
Inconclusive results are not listed. Calls of active or inactive are those of the source. The calls were made as follows, unless noted: active = hit-call score of the fitted dose curve at least 0.9, where 1 is the maximum; inconclusive = response in the unintended direction; inactive = score below 0.9.

Tests used:
[1] = CLD_ACTIN_6hr: CellzDirect (CLD) Gene Expression Assay for Baseline Control (Actin) at 6 hours (AID 2283676);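 also: active means increased actin mRNA relative to DMSO vehicle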
Procedure, shortened: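 Primary human hepatocytes dosed with fresh chemical solutions (vehicle 0.2% DMSO), harvested at 6 h. Actin mRNA quantified by quantitative nuclease protection assay with chemiluminescent read-out, as background control relative to DMSO.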

[2] = read-out: Cytochrome P450 2B6 (Homo sapiens) (UniProt P20813); test: CLD_CYP2B6_6hr: CellzDirect (CLD) Gene Expression Assay for xenobiotic metabolism (CYP2B6) at 6 hours (AID 2283677);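 also: actives raise CYP2B6 transcript above DMSO baseline so AC50 marks an inducer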
Procedure, shortened: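 Primary human hepatocytes dosed with chemicals at multiple concentrations, vehicle 0.2% DMSO; CYP2B6 mRNA induction measured 6 h after dosing by quantitative nuclease protection assay with chemiluminescence, gain of signal fitted relative to DMSO.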

[3] = CCTE_Padilla_ZF_144hpf_TERATOSCORE: (Legacy) CCTE's 144 Hour Post-fertilization zebrafish Assay Teratoscore, Padilla Lab (AID 2283679; active = hit-call score of the fitted dose curve at least 0.9, where 1 is the maximum; inactive = score below 0.9;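 as to AC50: zebrafish embryos with chorions exposed by immersion from 6-8 hpf to 5 dpf with daily renewal; teratogenicity score from eye scoring of death hatching and malformations at 144 hpf; higher score means more developmental defects relative to DMSO baseline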)
Procedure, shortened: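 Larvae scored by eye at 144 hpf for death, hatching and malformations after a day in clean Hanks'. Before that, daily-renewed exposure at 80 uM (0.4% DMSO, 26C) from roughly 6-8 hpf through 5 dpf, 4 embryos per chemical.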

[4] = read-out: Glyceraldehyde-3-phosphate dehydrogenase (Homo sapiens) (UniProt P04406); test: CLD_GAPDH_6hr: CellzDirect (CLD) Gene Expression Assay for Baseline Control (Glyceraldehyde 3-phosphate dehydrogenase) at 6 hours (AID 2283681);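 also: active means increased signal relative to DMSO vehicle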
Procedure, shortened: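 Primary human hepatocytes from two donor preparations, dosed at multiple concentrations with 0.2% DMSO vehicle; GAPDH mRNA measured 6 h after dosing by chemiluminescent quantitative nuclease protection assay (qNPA) on denatured lysates. Serves as background control; cytotoxicity annotated by morphology.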

[5] = read-out: xenobiotic metabolism (CYP1A2), CYP1A2 (gene 1544); test: CLD_CYP1A2_24hr: CellzDirect (CLD) Gene Expression Assay for xenobiotic metabolism (CYP1A2) at 24 hours (AID 2283683)
Procedure, shortened: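 Primary human hepatocytes from two donor preparations dosed daily with multiple concentrations of chemical, 0.2% DMSO vehicle. CYP1A2 mRNA at 24 h quantified by qNPA chemiluminescence; gain of signal analyzed relative to DMSO. Cytotoxicity flagged by phase-contrast morphology.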

[6] = read-out: Cytochrome P450 2B6 (Homo sapiens) (UniProt P20813); test: CLD_CYP2B6_24hr: CellzDirect (CLD) Gene Expression Assay for xenobiotic metabolism (CYP2B6) at 24 hours (AID 2283686)
Procedure, shortened: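 Primary human hepatocytes dosed daily for two days with fresh solutions, harvested at 24 hours; mRNA induction quantified by qNPA chemiluminescence, gain of signal vs 0.2% DMSO vehicle. Cytotoxicity annotated from phase-contrast morphology.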

[7] = read-out: Cytochrome P450 2C9 (Homo sapiens) (UniProt P11712); test: CLD_CYP2C9_24hr: CellzDirect (CLD) Gene Expression Assay for xenobiotic metabolism (CYP2C9) at 24 hours (AID 2283688)
Procedure, shortened: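 Primary human hepatocytes from two donor preparations, dosed daily for two days at multiple concentrations; vehicle 0.2% DMSO. CYP2C9 mRNA induction at 24 h measured by qNPA chemiluminescence relative to DMSO; cytotoxicity annotated from morphology.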

[8] = read-out: alkyl and aryl transferase (GSTA2), GSTA2 (gene 2939); test: CLD_GSTA2_24hr: CellzDirect (CLD) Gene Expression Assay for alkyl and aryl transferase (GSTA2) at 24 hours (AID 2283693)
Procedure, shortened: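 Primary human hepatocytes (two donor preparations) dosed daily for two days with chemicals at multiple concentrations (vehicle 0.2% DMSO); GSTA2 mRNA at 24 h measured by qNPA chemiluminescence, gain-of-signal versus DMSO.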

[9] = read-out: Cytochrome P450 3A4 (Homo sapiens) (UniProt P08684); test: CLD_CYP3A4_6hr: CellzDirect (CLD) Gene Expression Assay for xenobiotic metabolism (CYP3A4) at 6 hours (AID 2283680)
Procedure, shortened: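 Primary human hepatocytes (two donor preparations) dosed; CYP3A4 mRNA harvested at 6 h and quantified by qNPA chemiluminescence. Gain of signal fitted against 0.2% DMSO vehicle; cytotoxicity flagged by phase-contrast morphology.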

[10] = read-out: HMG-CoA synthase (HMGCS2), HMGCS2 (gene 3158); test: CLD_HMGCS2_6hr: CellzDirect (CLD) Gene Expression Assay for HMG-CoA synthase (HMGCS2) at 6 hours (AID 2283682);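 also: actives raise HMGCS2 transcript above the 0.2% DMSO vehicle baseline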
Procedure, shortened: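 Primary human hepatocytes dosed daily with fresh chemical, 0.2% DMSO vehicle; HMGCS2 mRNA measured at 6 h by qNPA chemiluminescence. Gain of signal fitted against DMSO; cytotoxicity flagged from phase-contrast morphology.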

[11] = read-out: ABC Transporter (ABCB1), ABCB1 (gene 5243); test: CLD_ABCB1_24hr: CellzDirect (CLD) Gene Expression Assay for ABC Transporter (ABCB1) at 24 hours (AID 2283684);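 as to AC50: potency for increase in ABCB1 mRNA relative to DMSO vehicle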
Procedure, shortened: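 Primary human hepatocytes, two donor preparations, dosed daily with fresh solutions; vehicle 0.2% DMSO; harvested at 24 h. ABCB1 mRNA measured by quantitative nuclease protection assay (chemiluminescence); morphology-based cytotoxicity annotated.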

[12] = read-out: Broad substrate specificity ATP-binding cassette transporter ABCG2 (Homo sapiens) (UniProt Q9UNQ0); test: CLD_ABCG2_24hr: CellzDirect (CLD) Gene Expression Assay for ABC Transporter (ABCG2) at 24 hours (AID 2283685)
Procedure, shortened: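 Primary human hepatocytes were dosed daily with ToxCast chemicals at multiple concentrations (vehicle 0.2% DMSO). ABCG2 mRNA was measured at 24 h by qNPA chemiluminescence; induction was scored as gain of signal versus DMSO.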

[13] = read-out: Cytochrome P450 3A4 (Homo sapiens) (UniProt P08684); test: CLD_CYP3A4_24hr: CellzDirect (CLD) Gene Expression Assay for xenobiotic metabolism (CYP3A4) at 24 hours (AID 2283689)
Procedure, shortened: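 Primary human hepatocytes from two donors dosed daily with fresh compound for two days, 0.2% DMSO vehicle. CYP3A4 mRNA at 24 hr by qNPA chemiluminescence; gain-of-signal fit versus DMSO, cytotoxicity flagged by morphology.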

[14] = read-out: organic anion transporter (SLCO1B1), SLCO1B1 (gene 10599); test: CLD_SLCO1B1_24hr: CellzDirect (CLD) Gene Expression Assay for organic anion transporter (SLCO1B1) at 24 hours (AID 2283690)
Procedure, shortened: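 Primary human hepatocytes (two donor preparations) dosed daily for two days with chemicals at multiple concentrations, 0.2% DMSO vehicle. SLCO1B1 mRNA at 24 h measured by qNPA chemiluminescence; induction fitted relative to DMSO.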

[15] = read-out: HMG-CoA synthase (HMGCS2), HMGCS2 (gene 3158); test: CLD_HMGCS2_24hr: CellzDirect (CLD) Gene Expression Assay for HMG-CoA synthase (HMGCS2) at 24 hours (AID 2283691)
Procedure, shortened: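 Primary human hepatocytes from two donor preparations, dosed daily with fresh solutions; vehicle 0.2% DMSO, 24 h harvest. HMGCS2 mRNA quantified by qNPA with S1 nuclease digestion and chemiluminescence; gain fitted versus DMSO, cytotoxicity annotated by morphology.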

[16] = read-out: ABC Transporter (ABCB1), ABCB1 (gene 5243); test: CLD_ABCB1_48hr: CellzDirect (CLD) Gene Expression Assay for ABC Transporter (ABCB1) at 48 hours (AID 2283695);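 as to AC50: potency for induction meaning increase of mRNA over DMSO vehicle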
Procedure, shortened: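 Primary human hepatocytes from two donor preparations dosed daily on two consecutive days with 0.2% DMSO vehicle. Harvest at 48 h. ABCB1 mRNA quantified by qNPA with chemiluminescence and fitted for gain of signal versus DMSO.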

[17] = read-out: sulfotransferase (SULT2A), SULT2A1 (gene 6822); test: CLD_SULT2A_24hr: CellzDirect (CLD) Gene Expression Assay for sulfotransferase (SULT2A) at 24 hours (AID 2283694)
Procedure, shortened: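 Primary human hepatocytes from two donor preparations were dosed daily with fresh solutions, vehicle 0.2% DMSO. At 24 h, lysates went to quantitative nuclease protection (qNPA) with S1 digestion and chemiluminescent readout. Cytotoxicity was annotated from phase-contrast morphology.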

[18] = read-out: Cytochrome P450 2C19 (Homo sapiens) (UniProt P33261); test: CLD_CYP2C19_6hr: CellzDirect (CLD) Gene Expression Assay for xenobiotic metabolism (CYP2C19) at 6 hours (AID 2283678)
Procedure, shortened: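 Primary human hepatocytes from two donor preparations were dosed daily, with 0.2% DMSO as vehicle, and harvested 6 h after dosing. CYP2C19 mRNA induction was measured by qNPA chemiluminescence and fitted as gain of signal against DMSO.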

[19] = read-out: ABC Transporter (ABCB11), ABCB11 (gene 8647); test: CLD_ABCB11_6hr: CellzDirect (CLD) Gene Expression Assay for ABC Transporter (ABCB11) at 6 hours (AID 2283675);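 also: hits raise ABCB11 mRNA level so AC50 marks induction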
Procedure, shortened: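 Human primary hepatocytes (two donor preparations) given fresh chemical daily at multiple concentrations, vehicle 0.2% DMSO. ABCB11 mRNA induction measured 6 h after dosing by qNPA chemiluminescence versus DMSO; cytotoxicity annotated from morphology.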

Measured: AC50

Broad substrate specificity ATP-binding cassette transporter ABCG2 (Homo sapiens), sequence (Q9UNQ0 whole entry, looked up): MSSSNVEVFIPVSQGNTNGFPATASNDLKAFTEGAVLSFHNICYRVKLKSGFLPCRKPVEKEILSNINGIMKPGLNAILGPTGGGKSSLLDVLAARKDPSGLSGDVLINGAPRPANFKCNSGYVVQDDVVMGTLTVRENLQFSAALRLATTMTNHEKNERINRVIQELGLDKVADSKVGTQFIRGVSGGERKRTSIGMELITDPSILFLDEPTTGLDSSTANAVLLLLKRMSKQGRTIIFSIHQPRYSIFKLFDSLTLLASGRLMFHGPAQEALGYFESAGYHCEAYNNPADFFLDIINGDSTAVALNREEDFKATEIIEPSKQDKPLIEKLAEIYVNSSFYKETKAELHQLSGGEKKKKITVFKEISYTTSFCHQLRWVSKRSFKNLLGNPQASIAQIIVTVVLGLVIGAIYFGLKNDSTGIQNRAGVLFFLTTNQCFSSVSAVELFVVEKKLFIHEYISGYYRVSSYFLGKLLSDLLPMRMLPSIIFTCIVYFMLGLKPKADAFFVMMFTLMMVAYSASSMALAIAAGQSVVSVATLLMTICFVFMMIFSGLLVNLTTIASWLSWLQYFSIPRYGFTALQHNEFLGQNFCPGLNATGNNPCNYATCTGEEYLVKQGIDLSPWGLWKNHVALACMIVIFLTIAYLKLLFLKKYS
Cytochrome P450 2C19 (Homo sapiens), sequence (P33261 whole entry, looked up): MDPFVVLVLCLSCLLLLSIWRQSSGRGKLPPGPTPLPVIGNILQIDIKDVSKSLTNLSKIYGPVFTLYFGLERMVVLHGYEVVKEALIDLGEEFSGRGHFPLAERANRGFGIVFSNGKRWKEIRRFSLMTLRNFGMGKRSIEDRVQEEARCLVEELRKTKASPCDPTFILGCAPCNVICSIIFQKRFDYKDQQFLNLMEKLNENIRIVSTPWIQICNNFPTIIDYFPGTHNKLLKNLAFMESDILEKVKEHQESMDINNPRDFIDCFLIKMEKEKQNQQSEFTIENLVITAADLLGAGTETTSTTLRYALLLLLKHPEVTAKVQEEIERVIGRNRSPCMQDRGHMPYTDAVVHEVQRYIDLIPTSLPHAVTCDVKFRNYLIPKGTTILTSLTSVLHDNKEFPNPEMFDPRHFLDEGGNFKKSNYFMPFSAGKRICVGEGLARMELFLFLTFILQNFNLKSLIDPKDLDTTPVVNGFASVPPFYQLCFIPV
Cytochrome P450 3A4 (Homo sapiens), sequence (P08684 whole entry, looked up): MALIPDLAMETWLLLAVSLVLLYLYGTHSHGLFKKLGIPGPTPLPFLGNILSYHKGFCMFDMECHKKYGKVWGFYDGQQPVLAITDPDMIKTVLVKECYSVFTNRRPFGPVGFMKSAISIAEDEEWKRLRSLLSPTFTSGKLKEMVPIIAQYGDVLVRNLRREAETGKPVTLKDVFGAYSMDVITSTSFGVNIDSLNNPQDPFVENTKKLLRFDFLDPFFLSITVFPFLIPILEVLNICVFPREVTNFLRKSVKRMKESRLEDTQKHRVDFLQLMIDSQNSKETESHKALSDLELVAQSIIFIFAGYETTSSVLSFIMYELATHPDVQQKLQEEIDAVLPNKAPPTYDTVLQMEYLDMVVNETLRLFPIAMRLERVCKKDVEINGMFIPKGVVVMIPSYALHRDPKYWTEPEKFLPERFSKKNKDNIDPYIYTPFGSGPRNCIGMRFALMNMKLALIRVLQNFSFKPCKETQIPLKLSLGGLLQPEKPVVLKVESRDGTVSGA
Glyceraldehyde-3-phosphate dehydrogenase (Homo sapiens), sequence (P04406 whole entry, looked up): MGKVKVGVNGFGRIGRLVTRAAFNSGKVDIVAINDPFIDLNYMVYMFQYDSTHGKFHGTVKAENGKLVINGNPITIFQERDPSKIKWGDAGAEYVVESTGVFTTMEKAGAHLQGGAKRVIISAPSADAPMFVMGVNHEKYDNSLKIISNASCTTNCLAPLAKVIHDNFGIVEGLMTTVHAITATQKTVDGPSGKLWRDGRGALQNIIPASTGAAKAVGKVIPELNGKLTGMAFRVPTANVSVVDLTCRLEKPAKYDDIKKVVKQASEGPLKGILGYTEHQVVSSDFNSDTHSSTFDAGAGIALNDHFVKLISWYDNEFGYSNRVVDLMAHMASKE

CCCCOCN(C(=O)CCl)c1c(CC)cccc1CC
inactive: [1] | [4] | [5] | [7] | [8]
active: [2] 2290 nM | [3] 5420 nM | [6] 1110 nM

CCCN(CC)CC1COC2(CCC(C(C)(C)C)CC2)O1 (configuration not stated)
active: [2] 13400 nM | [3] 62900 nM | [5] 583 nM | [6] 9210 nM | [13] 4820 nM | [15] 74.2 nM
inactive: [9] | [10] | [11] | [12] | [14] | [8] | [16]

CN/C(=N\[N+](=O)[O-])NCc1cnc(Cl)s1
inactive: [3]

Cc1cc(C)nc(Nc2ccccc2)n1
active: [2] 994 nM | [5] 5770 nM | [6] 1900 nM | [13] 1780 nM
inactive: [3] | [17]

CCCCC(O)(Cn1cncn1)c1ccc(Cl)cc1Cl (configuration not stated)
active: [2] 2080 nM | [3] 36500 nM | [5] 1900 nM | [11] 31900 nM | [6] 1900 nM | [13] 1130 nM | [16] 31900 nM
inactive: [1] | [12] | [17]

CCSC(=O)N1CCCCCC1
active: [2] 2280 nM | [6] 302 nM
inactive: [1] | [3] | [10] | [5] | [7] | [8]

CCNC(=O)NC(=O)C(C#N)=NOC
active: [3] 33100 nM
inactive: [18] | [4] | [10] | [5] | [12] | [7] | [14] | [15]

N#CN=C1SCCN1Cc1ccc(Cl)nc1
active: [6] 11600 nM
inactive: [2] | [18] | [3] | [4] | [5] | [12] | [7] | [15] | [8]

Cc1c(COC(=O)[C@@H]2[C@H](/C=C(\Cl)C(F)(F)F)C2(C)C)cccc1-c1ccccc1
inactive: [12] | [7] | [14] | [8]
active: [2] 4270 nM | [3] 623 nM | [5] 32200 nM | [11] 29900 nM | [6] 4370 nM

CCOP(=S)(OCC)Oc1nc(Cl)n(C(C)C)n1
inactive: [19] | [12] | [7] | [8]
active: [2] 511 nM | [3] 57200 nM | [5] 975 nM | [6] 383 nM | [13] 677 nM

CCOC(=O)C(C)OC(=O)c1cc(Oc2ccc(C(F)(F)F)cc2Cl)ccc1[N+](=O)[O-] (configuration not stated)
inactive: [18] | [12]
active: [2] 7300 nM | [3] 190 nM | [10] 24.1 nM | [5] 4610 nM | [6] 10300 nM | [13] 3190 nM | [15] 310 nM
